# RORg inh: blocks mouse ROR gamma transcriptional activity; Potency, µM (top dose mostly 53.6 µM), actives largely listed as inhibitors; 310,000 compounds, 5.4% hits; Drosophila S2 Gal4-RORgamma UAS-luciferase reporter, 20 h; further: nearly all actives have a fitted effect of over 60% in size
# Target sequence (P51450 whole entry, looked up, the tested form may be a part): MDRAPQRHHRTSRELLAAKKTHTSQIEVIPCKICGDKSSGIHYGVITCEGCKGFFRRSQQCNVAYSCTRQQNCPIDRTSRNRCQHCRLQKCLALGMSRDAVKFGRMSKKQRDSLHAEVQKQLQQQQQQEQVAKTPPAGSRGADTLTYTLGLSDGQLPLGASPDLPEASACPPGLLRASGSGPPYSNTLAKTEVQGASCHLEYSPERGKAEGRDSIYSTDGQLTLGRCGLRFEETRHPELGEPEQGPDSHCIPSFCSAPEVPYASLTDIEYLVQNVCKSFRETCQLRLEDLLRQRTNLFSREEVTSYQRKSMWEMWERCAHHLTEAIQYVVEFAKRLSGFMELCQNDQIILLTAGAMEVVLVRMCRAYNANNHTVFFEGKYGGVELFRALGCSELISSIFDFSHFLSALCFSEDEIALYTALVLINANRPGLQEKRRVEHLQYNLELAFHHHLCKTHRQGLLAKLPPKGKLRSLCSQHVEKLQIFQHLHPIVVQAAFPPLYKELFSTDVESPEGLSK
#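 Schneider cells (Drosophila), stable Gal4 DBD–ROR gamma + UAS-luc; 1 hr cmpd preincubation; Cu2+ induction 700 uM final; 20 hr ambient; luminescence.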
# KinaseGlo FLuc: counter-screen: inhibitors of Kinase-Glo firefly luciferase; Q27757; Kinase-Glo luciferase, ATP luminescence, 8 min; Potency, µM (doses to about 38.3 µM), most hits filed as inhibitors; 200,000 compounds, 0.28% hits; AID 1379; further: nearly all actives have a fitted effect of over 60% in size
#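 Compounds were added to a substrate mix at pH 7.2 (50 mM imidazole, 10 uM ATP, within the enzyme's linear range), followed by Kinase-Glo detection reagent; luminescence was measured after 8 minutes at ambient temperature.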
# Gal4-VP16 FLuc: inhibits Gal4-VP16 luciferase reporter, ROR gamma counter-screen; Drosophila S2 Gal4-VP16 UAS-luciferase, luminescence, 20 h; Potency, µM (top dose mostly 53.6 µM), actives largely listed as inhibitors; 310,000 compounds, 3.5% hits; AID 2546;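 further: Gal4-VP16 expression switched on by copper sulfate through the metallothionein promoter; nearly all actives have a fitted effect of over 50% in size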
# A number is an active result; i = inactive; ? = inconclusive; nt = no result given; ! = not active in a repeat; [ ] = another dose, or the depositor's remark. In the library only some 6.4% were active in any assay of this set; here they are far more common. The call rests on the fitted dose curve; in most records, active means well fitted curve in the direction sought with a large enough effect; inconclusive means small, poorly fitted or top-dose-only effect, or another doubt; inactive means no such curve, though single readings can be large; an effect the other way counts as inactive or inconclusive.
SMILES,RORg inh,KinaseGlo FLuc,Gal4-VP16 FLuc
CCOc1ccc(Nc2nc(N)nc(CN3CCN(c4ccccc4F)CC3)n2)cc1,11µM,i,i
S=C1NC(c2ccccc2)=NCN1c1ccc(Cl)cc1,11µM,i,?
COc1ccccc1-c1c(C)[nH]n2c(=O)c(Cc3ccccc3)c(C)nc12,14.1µM,nt,11.2µM
CC(C)c1ccc(/C=N/NC(=O)c2ccccn2)cc1,11µM,nt,?
COc1cccc(NC(=S)N(CCN2CCCCC2)Cc2ccco2)c1,?,i,i
COc1ccc(CNC(=O)CN(Cc2ccc(OC)cc2)C(=O)CCC(=O)Nc2ccccn2)cc1,i,nt,i
COc1ccc(/C=C/C(=O)c2cc(F)ccc2OC(=O)c2ccc(OC)c(OC)c2)cc1OC,8.9µM,i,?
Cn1c(NN)nc2sc3c(c2c1=O)CC(C)(C)OC3,1.4µM,i,3.5µM
C=CCNC(=S)Nc1sc2c(c1C(=O)OCC)CC(C(C)C)OC2 (stereo not drawn),5µM,i,4.5µM
O=C(C[n+]1ccccc1)Nc1c(Cl)cc(Cl)cc1Cl,?,i,?
CNC(=S)N/N=C/C1=CCC2CC1C2(C)C (stereo not drawn),1.3µM,i,2.5µM
O=C(NC(NC(=S)Nc1c(Cl)cccc1Cl)C(Cl)(Cl)Cl)c1cccc([N+](=O)[O-])c1 (stereo not drawn),?,i,8.91µM
CCOC(=O)c1sc(N)c(C(=O)OC)c1C,i,i,i
Cc1ccc(/C=N/c2sc(Cc3ccccc3)c(C)c2C(N)=O)o1,i,i,i
O=C(Nc1cc(Sc2nc3ccccc3s2)cc([N+](=O)[O-])c1)c1cccc(F)c1F,?,i,i
CCNc1ncc2nc(-c3ccc(Cl)cc3)c(=O)n(-c3ccc(OC)cc3)c2n1,?,nt,i
COc1ccc(NC(=O)CSc2n[nH]c(CNc3cccc(C)c3)n2)cc1,i,nt,i
C=CCn1c(SCC(C)=O)nc2scc(-c3ccc(C)o3)c2c1=O,i,nt,i
CCc1ccc(/C=C2/SC(=S)N(CCC(=O)Nc3cccc(C(=O)O)c3)C2=O)cc1,?,nt,i
O=S(=O)(c1ccccc1)N1CCN(S(=O)(=O)c2ccccc2)c2ccccc21,nt,i[7.66 µM],nt
CCn1ccnc1CN1CCCC(C(=O)c2ccc3cc(OC)ccc3c2)C1 (stereo not drawn),0.0224µM,i,1.58µM
O=C(C1CC1)N(CCc1ccccc1)Cc1nc2ccccc2c(=O)[nH]1,?,i,i
COC(=O)C(NC(=O)CCc1c(C)nc2c(c(C)nn2-c2ccccc2)c1C)C(C)C (stereo not drawn),i,nt,i
COC(=O)c1ccc2c(c1)C(=O)/C(=C/c1ccc(O)cc1)O2,0.224µM,i,1.58µM
O=C(NCc1cc([N+](=O)[O-])ccc1O)c1cccnc1Sc1ccccc1,10µM,nt,11µM
SMILES,RORg inh,KinaseGlo FLuc,Gal4-VP16 FLuc
Cc1occc1C(=O)N/N=C/C=C\c1ccccc1[N+](=O)[O-],?,i,?
CC1=C/C(=N\N=C2\NC(=O)C(CC(=O)Nc3ccccc3)S2)CC(C)(C)C1 (stereo not drawn),1.6µM,i,?
C=CCn1c(=O)c2ccccc2n2c(SCC(C)=O)nnc12,i,nt,i
Cc1ccccc1NC(=S)NNc1ncc(C(F)(F)F)cc1Cl,i,i,i
Cc1ccc(C(C[N+](=O)[O-])Sc2ccc(N)cc2)cc1 (stereo not drawn),11µM,nt,5.6µM
Cc1cccc(OCC(=O)Nc2ccc(S(=O)(=O)Nc3onc(C)c3C)cc2)c1C,i,nt,i
Cc1ccc(C)c(N(CC(=O)NC(C)(C)C)C(=O)CCC(=O)Nc2nccs2)c1,?,nt,i
CCCCN(C)S(=O)(=O)c1ccc(C(=O)Nc2nnc(C3=COCCO3)o2)cc1,0.71µM,i,1.8µM
CCCCC(CC)CCC(CC(C)C)OS(=O)(=O)O (stereo not drawn),i,nt,i
Cc1cc2ncc(-c3ccc(Cl)cc3)c(N)n2n1,?,i,?
Cc1ccc(Cl)cc1N1CCN(Cc2nc3ccsc3c(=O)[nH]2)CC1,11µM,i,?
CC(=O)c1ccc(NC(=S)Nc2ccc(Br)c(Cl)c2)cc1,i,i,i
CC[C@@H]1Cn2c(c3nc(-c4ccccc4)nc-3n(C)c2=O)N1,i,i,i
N#Cc1c(N(CCO)CCO)nc(N)c2c(N)nc3c(c12)CC(=O)N3CC1CCCO1 (stereo not drawn),i,nt,i
CCOc1ccc(N/C=C/C(=O)c2ccccc2)c([N+](=O)[O-])c1,7.1µM,11µM,7.1µM
Cc1[nH]c(C)c(S(=O)(=O)NCc2ccco2)c1C(=O)N1CCCCC1,i,nt,i
COc1ccc(OC)c(Nc2c3c(nc4ccccc24)CCC3)c1,i,nt,i
CN1CCN(c2ccnc(-c3ccccc3C(F)(F)F)n2)CC1,i,i,i
CC(OC(=O)CSc1ccc(F)cc1)C(=O)NC1(C#N)CCCCC1 (stereo not drawn),i,nt,i
O=C(COc1ccc(/C=N/NC(=O)c2cc3ccccc3o2)cc1Br)Nc1ccccc1,3.2µM,i,2.2µM
COc1ccccc1Nc1nc(N)nc(CN2CCN(Cc3ccccc3)CC2)n1,i,i,i
Cc1ccc(C)c(NC(=S)NNC(=O)c2ccco2)c1,2.2µM,i,i
N[C@H](C(=O)O)[C@@H]1[C@@H](C(=O)O)C1(F)F,i,i,i
C=CCOc1ccc(C2=NOC(C(=O)Nc3ccc4c(c3)OCCO4)C2)cc1OC (stereo not drawn),i,nt,i
Cc1ccc(C(=O)N/C(N)=N/c2nc3ccccc3o2)cc1,i,i,i
SMILES,RORg inh,KinaseGlo FLuc,Gal4-VP16 FLuc
O=C1CS/C(=N/N=C/c2ccncc2)N1,i,nt,i
COc1ccc2[nH]cc(CCNc3ncncc3-c3cccc(C#N)c3)c2c1,?,nt,i
COc1ccc(OCCn2c(NC(=O)c3ccco3)nc3ccccc32)cc1,2.2µM,i,2.8µM
CN1CCCN(C(c2ccccc2)c2ccc(Cl)cc2)CC1 (stereo not drawn),10µM!,i,i
CC1CC(C)CN(C2CCCCC2NS(=O)(=O)c2ccc(Cl)cc2)C1 (stereo not drawn),i,nt,i
Cc1cccc(NC(=O)c2cccc(C(=O)Nc3cccc(C)c3)c2)c1,i,nt,i
O=C(CN1CCN(S(=O)(=O)c2ccc(Cl)cc2)CC1)c1ccc(O)c(O)c1,i,nt,i
Cc1cccc(-c2nc3c(c(SCC(=O)N4CCOCC4)n2)COC(C)(C)C3)c1,i,nt,i
C=CCn1c2ccccc2c2nnc(SCCN3CCOCC3)nc21,i,nt,i
CCCCCCCCN=C(N)c1ccc(C(=O)OCC2CCCCC2)cc1,7.9µM,nt,i
CCCCCCCCCn1ccc(=N)cc1,?,nt,1.6µM
O=C(CN1C(=O)S/C(=C\c2ccccc2F)C1=O)NC1C=CS(=O)(=O)C1 (stereo not drawn),i,nt,i
COc1cccc2c1cc1c(=O)n(CC(=O)N3CCC(C)CC3)nc(C)n12,i,nt,i
C=CCNC(=O)N1CCc2nc(-c3ccccc3)c3c(c2C1)CO[C@@H](C)C3,nt,i[7.66 µM],nt
CC(C)(C)OC(=O)N1Cc2ccccc2C[C@H]1C(=O)NCC(=O)NC1CCCCC1,i,nt,i
O=C(Nc1cccnc1)c1cc2c(ccc3ccccc32)o1,1.4µM,i,?
Cc1cc(=O)n2nc(N3CCC(C(=O)NCc4cccc(Cl)c4)CC3)sc2n1,i,nt,i
Cc1c2ccccc2c(CSC(=N)N)c2ccccc12,11µM,i[7.66 µM],?

# Screening data from PubChem.
